# High-throughput results from PubChem BioAssay.
# Sampled rows, rich in hits. Any-hit rate of the full collection: about 2.5%.
# Casp6 inh: caspase-6 (human) enzyme inhibition; actives 0.53% (n = 350,000); inhibition, % at 12.5 µM; purified caspase-6, Z-VEID-R110 cleavage fluorescence; P55212;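 active means mean inhibition across replicates at least about 35%, with every replicate also reaching that limit, limit read from the data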;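 further: 0% = median of neutral control wells and 100% = no fluorescence left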
# Ecoli rRNA inh: inhibits bacterial ribosomal RNA function over humanized ribosomes | E. coli WT GFP vs humanized-ribosome RFP mutants, fluorescence, 24 h; hits give low values; DMSO median 0, no signal -100 | GFP signal change (wild-type ribosome), % (concentration not given with the values) | actives 1.6% (n = 350,000);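 active means significant combined selectivity score with lowered wild-type GFP, culture density cut under 30%, mutant RFP and density less affected; inactive means any of these conditions unmet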
# MLL AF4-AF9 inh: MLL-AF4/AF9 protein interaction inhibition. inhibition, % at 10 µM. AID 651704. P42568. actives 0.47% (n = 350,000). AlphaScreen, biotin-AF4 peptide binding to FLAG-AF9;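 active means every replicate reaching a set inhibition limit, whatever the replicate mean, cut at about 25% in these data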;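 further: 0% = plate neutral control median and 100% = total signal loss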
# RAD52 anneal inh: blocks human RAD52 DNA annealing. P43351. recombinant RAD52 DNA annealing, FRET fluorescence. inhibition, % at 18.7 µM. actives 0.46% (n = 360,000). AID 651710;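 active means every replicate showing at least 50% inhibition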
# Target sequence (P43351 whole entry, looked up): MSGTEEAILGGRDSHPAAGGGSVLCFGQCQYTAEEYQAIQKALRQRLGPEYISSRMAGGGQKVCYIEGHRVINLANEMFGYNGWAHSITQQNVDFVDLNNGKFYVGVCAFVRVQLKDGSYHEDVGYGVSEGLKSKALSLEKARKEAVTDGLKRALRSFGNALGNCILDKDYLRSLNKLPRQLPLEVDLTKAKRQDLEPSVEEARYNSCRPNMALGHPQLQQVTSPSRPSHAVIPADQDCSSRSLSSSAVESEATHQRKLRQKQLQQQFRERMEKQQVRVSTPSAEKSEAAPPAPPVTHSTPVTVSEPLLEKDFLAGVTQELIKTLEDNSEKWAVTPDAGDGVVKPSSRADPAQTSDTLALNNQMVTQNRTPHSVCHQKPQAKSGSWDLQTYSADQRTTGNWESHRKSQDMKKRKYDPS
# NSD2 inh: NSD2 (human) methyltransferase inhibition. inhibition, % at 12.5 µM. actives 0.54% (n = 310,000). NSD2 peptide methylation, AlphaScreen, 120 min; in the data active means inhibition above about 50%
# Active calls of the source: *; . = no result shown.
SMILES,Casp6 inh,Ecoli rRNA inh,MLL AF4-AF9 inh,RAD52 anneal inh,NSD2 inh
CO[C@H]1CN(C)C(=O)c2cc(NC(=O)c3cc(C)on3)ccc2OC[C@H](C)N(CC2CC2)C[C@@H]1C,.,-0.7,-2.1,1.9,.
N#Cc1c(-c2ccccc2Cl)c2c([nH]c1=O)-c1ccccc1OC2,10.9,-23.9*,-2.8,-19.5,-8.9
COc1cccc(C=NNC(=O)CCCC(=O)NN=Cc2cccc(OC)c2)c1,-0.7,-2.1,-0.2,-0.5,0.6
COCC(=O)Nc1ccc2c(c1)OC[C@@H](C)N(Cc1ccccc1)C[C@@H](C)[C@H](OC)CN(C)C2=O,1.7,-5.0,-2.6,3.8,.
O=C(NCc1ccccn1)[C@H]1[C@H](CO)[C@H]2Cn3c(cccc3=O)[C@@H]1N2CC1CCCCC1,-1.1,0.9,0.3,50.7*,.
CO[C@H]1CN(C)C(=O)c2ccc(NC(=O)NC(C)C)cc2OC[C@@H](C)N(CCC(F)(F)F)C[C@H]1C,1.8,-0.3,0.0,3.1,.
CC(=O)Nc1nnc(-c2ccc(Cl)s2)o1,0.5,11.8,45.1*,-10.6,.
O=C(/C=C/c1ccccc1)N(Cc1cccc(Cl)c1)C1CCS(=O)(=O)C1 (centres undefined),2.3,-35.4*,1.3,-7.1,-1.6
C[C@H]1CN([C@@H](C)CO)S(=O)(=O)c2ccc(C3=CCCC3)cc2O[C@H]1CN(C)C(=O)C1CCOCC1,-0.2,0.1,-1.8,-9.9,.
COc1ccc2c3c(n(C)c2c1)[C@H](CO)N(Cc1ccncc1)CC31CCN(C(=O)C2CCCCC2)CC1,-1.4,1.2,30.6*,-96.9,.
O=C(N/N=C/c1ccc[nH]1)c1cc(-c2ccc(Cl)cc2)nc2ccccc12,-0.8,-38.5*,11.6,-22.5,1.9
O=C(NC1CC1)c1sc2ccccc2c1Cl,4.8,1.1,-10.7,-2.2,24.5
CC(=O)NCCCC(=O)NN1C(=S)N(Cc2ccccc2)C(=O)C1CC(=O)Nc1cccc(C)c1 (centres undefined),0.1,-21.6*,-1.0,-18.3,3.6
C/C=C/c1ccc2c(c1)O[C@H](CN(C)C(=O)C1CCC1)[C@@H](C)CN([C@H](C)CO)S2(=O)=O,.,-2.0,.,.,.
O=Cc1cc(N=Nc2ccc(S(=O)(=O)O)cc2)ccc1O,1.6,-20.4*,-5.0,-9.2,9.2
CO[C@@H]1CN(C)C(=O)c2ccc(NC(=O)c3ccc(F)cc3)cc2OC[C@H](C)N(C(=O)CC2CC2)C[C@H]1C,.,-1.0,0.0,-2.5,.
CC1OC2CC(=O)OC2C2=C1C(=O)c1c(O)cccc1C2=O (centres undefined),84.8*,.,-9.9,-13.7,.
NC1=NC[C@@H](Cc2ccc(O)cc2)N1CCc1cccc2ccccc12,-9.3,-58.6,11.5,16.1,.
COc1ccc(C=NNC(=O)c2ccccc2NS(=O)(=O)c2cccs2)cc1O,2.6,-26.4*,0.8,-8.4,1.7
CSc1nnc(-c2cc(Br)ccc2N=Cc2c(C)[nH]n(-c3ccccc3)c2=O)c(=O)[nH]1,-1.4,-24.9*,-1.7,-32.0,-1.5
Cc1ccc(-c2csc(N/N=C/c3ccco3)n2)cc1,.,.,.,.,-1.1
O=C(NCCc1cccs1)c1ccc(CS(=O)Cc2ccc(Cl)cc2)o1 (centres undefined),1.9,-24.2*,2.0,-3.2,-0.3
COc1ccc(Cl)c2sc(N(CCN(C)C)C(=O)C3=COCCO3)nc12,8.6,-0.2,1.4,36.9,3.3
CC(C)NC(=O)N(C)C[C@@H]1Oc2c(NC(=O)c3nc4ccccc4s3)cccc2C(=O)N([C@@H](C)CO)C[C@@H]1C,0.2,-2.0,-0.1,-5.6,.
COc1ccccc1OCCn1cc(C=O)c2ccccc21,-2.1,-2.0,-8.0,0.3,-0.8
SMILES,Casp6 inh,Ecoli rRNA inh,MLL AF4-AF9 inh,RAD52 anneal inh,NSD2 inh
CCNC(=O)Nc1ccc2c(c1)C(=O)N(C)[C@@H]1CC[C@@H](CC(=O)NCCOC)O[C@H]1CO2,-1.4,2.8,-0.3,-8.6,.
COc1ccc(C(=O)C2CCCN(Cc3ccc4nonc4c3)C2)c(OC)c1 (centres undefined),5.5,-28.1*,19.5,-24.9,-2.1
CNC[C@H]1Oc2ccc(NC(=O)C3CC3)cc2C(=O)N([C@@H](C)CO)C[C@H]1C,0.1,1.9,-2.6,-3.2,.
CCC(=O)N1CCN(c2ccnc3cc(Cl)ccc23)CC1,0.2,-8.1,.,2.7,0.8
CCCCNC(=O)C(OC(=O)c1ccccc1)c1ccco1 (centres undefined),0.9,.,-3.0,-44.0,.
COc1ccc(OCc2cc(C(=O)N[C@H]3CCCCNC3=O)no2)c(Cl)c1,3.7,-1.3,-5.1,-11.1,-0.6
Cc1nc2ccccc2n1Cc1ccc(Br)cc1,-4.4,-47.0*,3.0,-9.3,0.0
CCc1ccccc1OCC(=O)OCC(=O)N1CC(=O)Nc2ccccc21,59.5*,6.4,-0.2,-29.4,1.7
CCOC(=O)c1sc(-c2ccc(Cl)cc2Cl)nc1O,-1.4,-29.3*,3.1,-15.1,8.5
CCC(=O)N1N=C(c2ccc(Cl)cc2)CC1c1ccco1 (centres undefined),-1.1,-27.9*,4.3,-1.4,5.0
O=C(NNC(=S)NC1CCCCC1)c1sc2ccccc2c1Cl,-2.1,-19.5*,2.6,-3.5,5.5
COc1ccc(NC(=O)N(C)C[C@@H]2Oc3ccc(NC(=O)C4CC4)cc3C(=O)N([C@@H](C)CO)C[C@@H]2C)cc1,2.6,5.8,-1.2,4.1,.
Cn1c(-c2ccccc2)cnc1NCc1ccccc1,-2.3,16.7,8.3,-27.0,1.0
C[C@H](CO)N1C[C@H](C)[C@@H](CN(C)C(=O)Nc2cccc3ccccc23)Oc2c(NC(=O)C3CCOCC3)cccc2C1=O,51.8*,-0.4,-1.4,-5.4,.
C(=N\Nc1nc(N2CCCC2)nc(N2CCCC2)n1)/c1cccnc1,0.6,10.9,0.1,4.1,-7.3
COc1ccc(Oc2nc(-c3ccccn3)ncc2OC)cc1,-5.6,-27.9*,1.7,-19.2,2.5
COc1cccc(S(=O)(=O)Nc2ccc3c(c2)[C@@H]2C[C@H](CC(=O)NCc4cccc(F)c4)O[C@H](CO)[C@@H]2O3)c1,-2.7,-9.2,3.4,1.9,.
COc1ccc2c3c(n(C)c2c1)[C@H](CO)N(Cc1ccc(Cl)cc1)CC31CCN(CC2CC2)CC1,-1.8,-46.2,29.5*,16.6,.
O=C(CN1CCN(c2ccc(O)cc2)CC1)Nc1ccccc1C(=O)NCCc1ccccc1,-1.5,-24.9*,3.7,-5.4,3.1
Cc1nnc(NC(=O)CSc2nnc(CNC(=O)c3ccccc3F)n2C(C)C)s1,14.2,8.4,-11.4,-22.1,2.7
COc1cnc(-c2ccccn2)nc1Oc1cccc(Cl)c1,.,.,.,.,5.7
